PubChem BioAssay (Tox21)
Results filed as inconclusive are left out. The source made the active and inactive calls. Unless noted, calls follow the shape of the dose curve; as a rule, active = well fitted curve in the direction sought with a large enough effect in the repeat runs; inconclusive = weak or mixed curves; inactive = no such curve, though single readings can be large; an effect the other way counts as inactive or inconclusive.

Columns and labels:
[1] = qHTS assay to identify small molecule agonists of the estrogen receptor alpha (ER-alpha) signaling pathway in the presence of an antagonist - cell viability counter screen (AID 1259386);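 also: series mostly up to about 92 µM; cells exposed to compounds for 22 h at 37 °C before the viability read; nearly all actives have a fitted effect of over 30% in size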
Method in brief: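 Using estrogen-depleted VM7Luc4E2 cells, the 15-concentration compound series was applied together with 10.0nM ICI-182,780 and incubated 22hr at 37C/5% CO2. Cell viability was then scored by CellTiter-Fluor.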

[2] = target: Progesterone receptor (Homo sapiens) (UniProt P06401); test: qHTS assay to identify small molecule agonists of the progesterone receptor (PR) signaling pathway (AID 1346784; calls by dose curve; also: nearly all actives have a fitted effect of over 30% in size)
Method in brief: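 Compounds were tested for PR agonism in HEK 293T cells bearing a beta-lactamase gene under UAS control. Treatment lasted 16 hr at 37C; signal came from fluorescence of a FRET substrate.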

[3] = target: Progesterone receptor (Homo sapiens) (UniProt P06401); test: qHTS assay to identify small molecule antagonists of the progesterone receptor (PR) signaling pathway (AID 1346795; active = well fitted inhibition curve with a large enough effect in the signal ratio in the repeat runs, not every such curve was filed as active; the % refers to the signal ratio; also: potency is read from the fitted curve at half-maximal effect)
Method in brief: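 In HEK293T cells bearing the PR-UAS-bla reporter, compound effects on promegestone-driven (1 nM) beta-lactamase expression are assessed after 16 hr using a fluorescent FRET substrate incubated 2 hr at room temperature.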

[4] = qHTS assay to identify small molecule antagonists of the progesterone receptor (PR) signaling pathway - cell viability counter screen (AID 1346798); also: series mostly up to about 92 µM; nearly all actives have a fitted effect of over 50% in size
Method in brief: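 Following a 4 hr attachment, PR-UAS-bla HEK293T cells in charcoal-stripped FBS medium were exposed to compounds with R5020 for 16 hr; CellTiter-Glo was added and luminescence read after 30 min at room temperature.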

[5] = qHTS assay to identify small molecule agonists of the progesterone receptor (PR) signaling pathway - cell viability counter screen (AID 1346799; calls by dose curve; also: nearly all actives have a fitted effect of over 45% in size; also: potency is read from the fitted curve at half-maximal effect)
Method in brief: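 Here, 3,000 PR-UAS-bla HEK293T cells per well were treated with compounds for 16 hr after a 6 hr preincubation at 37C and 5% CO2; cell viability is the CellTiter-Glo luminescence signal.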

[6] = qHTS assay to identify small molecule antagonists of the TGF-beta/Smad signaling pathway - cell viability counter screen (AID 1346824); also: nearly all actives have a fitted effect of over 50% in size
Method in brief: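 SBE-bla HEK 293T cells, incubated overnight, then compound plus 0.25 ng/mL TGF-beta1 (stock added) for 5 hr at 37 C. Viability was read in the same wells by CellTiter-Glo luminescence after 30 min at room temperature.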

[7] = qHTS assay to identify small molecule agonists of the TGF-beta/Smad signaling pathway - cell viability counter screen (AID 1346829); also: top concentration of the series differs between compounds; nearly all actives have a fitted effect of over 45% in size
Method in brief: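 Luminescence from CellTiter-Glo, read after a 30 min room-temperature incubation, gives cell viability of SBE-bla HEK 293T cells treated 5 hr with compounds at 37 C.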

[8] = qHTS assay to identify small molecule agonists of the TGF-beta/Smad signaling pathway (AID 1346859; active = well fitted activation curve with a large enough effect in the signal ratio in the repeat runs, not every such curve was filed as active; the % refers to the signal ratio; also: series mostly up to about 77 µM)
Method in brief: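 Each well held 4,000 SBE-bla HEK 293T cells incubated overnight before compound addition; 5 hr later the cleavable FRET substrate went on for 2 hr at room temperature, and fluorescence was read at two emissions.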

[9] = Human pregnane X receptor (PXR) small molecule agonists, qHTS cell viability counter screen (AID 1346977); also: nearly all actives have a fitted effect of over 50% in size; also: potency is read from the fitted curve at half-maximal effect
Method in brief: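 Tox21 qHTS format; PXR-Luc HepG2, 2,000/well, charcoal-stripped FBS 5%. Cpd exposure 24hr. Read: CellTiter-Fluor fluorescence, multiplexed with luciferase.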

[10] = Caspase-3/7 induction in HepG2 cells by small molecules, qHTS assay (AID 1346978); also: nearly all actives have a fitted effect of over 15% in size
Method in brief: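 Wild-type HepG2 cells, 2,000/well, settled 5 hr at 37 C and 5% CO2, then compound-treated for 17 hr; caspase-3/7 activity read by luminescent Caspase-Glo 3/7 after 30 min at room temperature.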

[11] = Caspase-3/7 induction in CHO-K1 cells by small molecules, qHTS cell viability counter screen (AID 1346979); also: nearly all actives have a fitted effect of over 35% in size; also: potency is read from the fitted curve at half-maximal effect
Method in brief: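 CellTiter-Fluor viability check, qHTS format: wild-type CHO-K1, 16hr compound treatment, 1hr reagent incubation, fluorescence read.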

[12] = Caspase-3/7 induction in CHO-K1 cells by small molecules, qHTS assay (AID 1346980); also: nearly all actives have a fitted effect of over 15% in size
Method in brief: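 Wild-type CHO-K1 cells exposed to compounds for 17hr at 37 C, 5% CO2. Caspase-3/7 activity then measured by Caspase-Glo 3/7 luminescence after 30min at room temperature.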

[13] = Caspase-3/7 induction in HepG2 cells by small molecules, qHTS cell viability counter screen (AID 1346981); also: series mostly up to about 92 µM; nearly all actives have a fitted effect of over 30% in size
Method in brief: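 After a 5-hr attachment period at 37 C and 5% CO2, wild-type HepG2 cells received compounds in DMSO. Sixteen hours later CellTiter-Fluor was dispensed and the fluorescent signal quantified after a further hour.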

[14] = target: Thyrotropin receptor (Homo sapiens) (UniProt P16473); test: qHTS assay to identify small molecule antagonists of the thyroid stimulating hormone receptor (TSHR) signaling pathway (AID 1259385; calls by dose curve; also: nearly all actives have a fitted effect of over 20% in size)
Method in brief: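 TSHR-HEK293 cells (800/well) plated 18 h, then compounds with Ro20-1724 and TSH at 1.5 ng/mL final, 30 min at room temperature. cAMP quantified by HTRF (cAMP-d2/anti-cAMP-cryptate, 1 h); 15 concentrations in triplicate.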

[15] = target: Thyrotropin-releasing hormone receptor (Homo sapiens) (UniProt P34981); test: qHTS assay to identify small molecule antagonists of the thyrotropin-releasing hormone receptor (TRHR) signaling pathway (AID 1346877; active = well fitted inhibition curve with a large enough effect in the repeat runs, not every such curve was filed as active; also: series mostly up to about 51 µM)
Method in brief: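 Calcium signal in dye-loaded TRHR/HEK293 cells; compounds added 5 min before TRH (1 nM final); fluorescence monitored 3 min at 1 s steps.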

[16] = target: Thyrotropin-releasing hormone receptor (Homo sapiens) (UniProt P34981); test: qHTS assay to identify small molecule agonists of the thyrotropin-releasing hormone receptor (TRHR) signaling pathway (AID 1346891; calls by dose curve; also: series mostly up to about 58 µM)
Method in brief: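 Screening of agonists relied on calcium signalling in HEK293 cells expressing human TRHR: dye loading 2 h at 37 °C preceded compound addition and a 3-min fluorescence time course.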

[17] = target: Nuclear receptor subfamily 1 group I member 2 (Homo sapiens) (UniProt O75469); test: Human pregnane X receptor (PXR) small molecule agonists, qHTS assay (AID 1346982); also: nearly all actives have a fitted effect of over 35% in size; also: potency is read from the fitted curve at half-maximal effect
Method in brief: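 Tox21 qHTS; PXR-Luc HepG2; compounds pinned from DMSO; 24 hr, 37 C; ONE-Glo luciferase detection, 30 min room temperature.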

[18] = target: Nuclear receptor subfamily 1 group I member 2 (Rattus norvegicus) (UniProt Q9R1A7); test: Rat pregnane X receptor (rPXR) activation by small molecules, qHTS assay (AID 1346983); conditions: rPXR luciferase reporter cells, One-Glo luminescence, 24 h; max activation: hits give high values; also: nearly all actives have a fitted effect of over 20% in size; also: potency is read from the fitted curve at half-maximal effect
Method in brief: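 Cell-based rPXR activation assay: rPXR cells, 2,000 per well, rested 5hr at 37 C, then exposed to compounds in DMSO for 24 hr at 37 C. Luciferase activity read by One-Glo luminescence after 30 min at room temperature.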

[19] = target: Nuclear receptor subfamily 1 group I member 2 (Homo sapiens) (UniProt O75469); test: CYP3A4 induction through human pregnane X receptor (PXR) by small molecules, qHTS assay (AID 1346984); also: nearly all actives have a fitted effect of over 40% in size; also: potency is read from the fitted curve at half-maximal effect
Method in brief: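 Cells (DPX-2; HepG2 with PXR element plus CYP3A4-promoter luciferase) settled 5hr, then were treated 24hr at 37C. A 3hr, 3uM-final Luciferin-IPA step preceded luminescence measurement with One-Glo.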

[20] = target: Nuclear receptor subfamily 1 group I member 2 (Homo sapiens) (UniProt O75469); test: Human pregnane X receptor (PXR) activation by small molecules, qHTS assay (AID 1346985); also: nearly all actives have a fitted effect of over 40% in size; also: potency is read from the fitted curve at half-maximal effect
Method in brief: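 DPX-2 cells (HepG2 co-transfected with a PXR response element and a CYP3A4-promoter luciferase construct) were seeded at 2,000 per well, rested 5 hr at 37C, then exposed to DMSO-dissolved compounds for 24 hr. Activation was read as luciferase luminescence.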
% is scaled to controls: 0 for no effect and ±100 for the full control effect.

Chain of Nuclear receptor subfamily 1 group I member 2 (Homo sapiens) (O75469 whole entry, looked up): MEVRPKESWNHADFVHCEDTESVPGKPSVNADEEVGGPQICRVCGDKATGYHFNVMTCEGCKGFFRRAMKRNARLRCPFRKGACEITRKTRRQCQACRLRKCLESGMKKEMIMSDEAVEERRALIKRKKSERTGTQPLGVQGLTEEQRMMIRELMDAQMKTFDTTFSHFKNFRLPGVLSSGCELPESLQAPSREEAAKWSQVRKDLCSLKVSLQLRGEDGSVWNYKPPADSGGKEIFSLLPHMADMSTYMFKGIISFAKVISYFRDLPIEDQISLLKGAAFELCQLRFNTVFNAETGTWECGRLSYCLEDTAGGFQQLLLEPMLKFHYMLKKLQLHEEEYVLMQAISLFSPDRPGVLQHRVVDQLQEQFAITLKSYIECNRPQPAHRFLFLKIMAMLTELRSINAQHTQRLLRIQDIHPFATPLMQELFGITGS
Chain of Progesterone receptor (Homo sapiens) (P06401 whole entry, looked up): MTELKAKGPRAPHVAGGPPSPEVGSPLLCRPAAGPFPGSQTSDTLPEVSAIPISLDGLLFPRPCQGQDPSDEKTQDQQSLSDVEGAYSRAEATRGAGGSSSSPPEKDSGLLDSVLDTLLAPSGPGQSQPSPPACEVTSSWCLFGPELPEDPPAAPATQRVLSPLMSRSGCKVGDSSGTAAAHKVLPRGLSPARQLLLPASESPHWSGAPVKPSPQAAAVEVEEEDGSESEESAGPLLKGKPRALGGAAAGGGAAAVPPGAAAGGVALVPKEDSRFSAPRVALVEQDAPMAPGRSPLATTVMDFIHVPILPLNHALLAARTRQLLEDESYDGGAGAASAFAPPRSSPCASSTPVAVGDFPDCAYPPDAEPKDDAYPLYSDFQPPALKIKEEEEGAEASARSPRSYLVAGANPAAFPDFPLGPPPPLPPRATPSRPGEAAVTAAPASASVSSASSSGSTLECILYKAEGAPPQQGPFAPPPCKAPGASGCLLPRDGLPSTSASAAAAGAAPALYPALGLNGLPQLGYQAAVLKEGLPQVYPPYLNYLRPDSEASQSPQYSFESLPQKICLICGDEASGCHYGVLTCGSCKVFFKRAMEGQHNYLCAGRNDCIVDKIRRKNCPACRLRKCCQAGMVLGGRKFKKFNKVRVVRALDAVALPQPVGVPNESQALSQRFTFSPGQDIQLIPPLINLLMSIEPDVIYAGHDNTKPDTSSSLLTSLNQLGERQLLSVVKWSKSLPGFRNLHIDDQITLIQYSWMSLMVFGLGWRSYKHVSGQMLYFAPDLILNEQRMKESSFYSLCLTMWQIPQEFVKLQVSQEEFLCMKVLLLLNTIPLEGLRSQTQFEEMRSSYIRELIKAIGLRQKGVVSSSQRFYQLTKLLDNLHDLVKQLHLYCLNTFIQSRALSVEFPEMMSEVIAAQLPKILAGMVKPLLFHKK
Chain of Nuclear receptor subfamily 1 group I member 2 (Rattus norvegicus) (Q9R1A7 whole entry, looked up): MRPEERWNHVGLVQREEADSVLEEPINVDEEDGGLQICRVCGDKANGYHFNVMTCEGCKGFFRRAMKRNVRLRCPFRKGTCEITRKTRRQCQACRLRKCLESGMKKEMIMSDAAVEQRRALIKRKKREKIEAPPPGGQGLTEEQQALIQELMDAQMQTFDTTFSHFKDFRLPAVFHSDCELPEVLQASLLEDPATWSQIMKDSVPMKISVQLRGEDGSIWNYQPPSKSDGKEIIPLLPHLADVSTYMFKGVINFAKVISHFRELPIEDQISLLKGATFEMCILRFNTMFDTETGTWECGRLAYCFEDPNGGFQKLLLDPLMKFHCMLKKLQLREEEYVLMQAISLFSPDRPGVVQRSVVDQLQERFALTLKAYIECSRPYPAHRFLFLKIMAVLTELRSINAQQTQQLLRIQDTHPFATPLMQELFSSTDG
Chain of Thyrotropin-releasing hormone receptor (Homo sapiens) (P34981 whole entry, looked up): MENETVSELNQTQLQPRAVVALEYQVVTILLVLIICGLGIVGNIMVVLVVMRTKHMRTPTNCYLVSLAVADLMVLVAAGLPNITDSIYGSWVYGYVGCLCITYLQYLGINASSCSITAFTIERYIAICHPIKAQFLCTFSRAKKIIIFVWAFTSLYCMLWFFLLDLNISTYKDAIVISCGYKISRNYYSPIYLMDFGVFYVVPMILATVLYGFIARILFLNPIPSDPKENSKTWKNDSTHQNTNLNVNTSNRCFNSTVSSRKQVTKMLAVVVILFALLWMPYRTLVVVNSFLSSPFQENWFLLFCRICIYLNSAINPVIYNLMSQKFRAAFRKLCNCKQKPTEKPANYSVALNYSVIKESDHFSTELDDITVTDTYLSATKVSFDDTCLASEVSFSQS
Chain of Thyrotropin receptor (Homo sapiens) (P16473 whole entry, looked up): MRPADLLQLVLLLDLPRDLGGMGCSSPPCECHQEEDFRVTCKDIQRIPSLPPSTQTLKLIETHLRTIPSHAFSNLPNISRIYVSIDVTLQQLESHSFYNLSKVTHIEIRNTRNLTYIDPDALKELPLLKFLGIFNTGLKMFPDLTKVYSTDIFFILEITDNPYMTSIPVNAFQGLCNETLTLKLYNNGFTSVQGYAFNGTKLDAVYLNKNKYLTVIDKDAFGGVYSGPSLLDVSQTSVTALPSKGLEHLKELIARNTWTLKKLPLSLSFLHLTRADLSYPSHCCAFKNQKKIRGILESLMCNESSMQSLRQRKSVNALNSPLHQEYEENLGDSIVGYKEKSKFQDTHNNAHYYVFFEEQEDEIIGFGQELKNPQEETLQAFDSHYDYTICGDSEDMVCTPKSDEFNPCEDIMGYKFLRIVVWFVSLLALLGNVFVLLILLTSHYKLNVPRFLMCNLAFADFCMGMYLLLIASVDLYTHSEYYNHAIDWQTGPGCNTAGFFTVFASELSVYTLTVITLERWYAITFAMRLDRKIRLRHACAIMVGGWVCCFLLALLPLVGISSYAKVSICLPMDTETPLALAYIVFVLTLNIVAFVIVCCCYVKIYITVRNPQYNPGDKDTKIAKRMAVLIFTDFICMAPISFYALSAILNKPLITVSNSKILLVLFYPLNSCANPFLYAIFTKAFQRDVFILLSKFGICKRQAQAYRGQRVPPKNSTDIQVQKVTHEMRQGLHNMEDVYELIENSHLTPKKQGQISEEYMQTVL

CC(C)(C)c1ccc(OC(=O)c2ccccc2O)cc1
inactive: Potency [1] | Potency [2] | Potency [3] | Potency [4] | Potency [5] | outcome [6] | outcome [7] | outcome [8] | Potency [9] | Potency [10] | Potency [11] | outcome [12] | Potency [13]

COc1ccc(Nc2ccc(OC)cc2)cc1
active: Potency [17] 24.8 µM
inactive: Potency [14] | Potency [2] | Potency [5] | outcome [6] | outcome [8] | outcome [15] | Potency [16] | Potency [9] | Potency [10] | Potency [11] | outcome [12] | Potency [13]

CC[C@H]1CC[C@H](NCc2cc3c(cc2OC)[C@H]2C[C@H]2C(=O)N3C)[C@H](c2ccccc2)N1
active: Potency [9] 30.6 µM | Potency [11] 24.3 µM | Potency [17] 17.2 µM
inactive: Potency [14] | Potency [2] | outcome [6] | outcome [7] | outcome [8] | outcome [15] | Potency [16] | Potency [10] | outcome [12]

CC1(C)S[C@@H]2[C@H](NC(=O)C(C(=O)O)c3ccccc3)C(=O)N2[C@H]1C(=O)O (some centres not stated)
inactive: Potency [1] | Potency [2] | Potency [3] | Potency [4] | Potency [5] | outcome [6] | outcome [7] | outcome [8] | outcome [15] | Potency [16] | Potency [9] | Potency [10] | Potency [11] | outcome [12] | Potency [13] | Potency [17] | max activation [18] 0.938% | Potency [19] | Potency [20]

CCC(=O)O[C@]1(C(=O)SCF)[C@H](C)C[C@H]2[C@@H]3C[C@H](F)C4=CC(=O)C=C[C@]4(C)[C@@]3(F)[C@@H](O)C[C@@]21C
active: Potency [17] 0.473 µM | Potency [18] 1.58 µM | Potency [20] 0.447 µM
inactive: Potency [1] | Potency [3] | Potency [4] | Potency [5] | outcome [6] | outcome [7] | outcome [15] | Potency [16] | Potency [10] | Potency [11] | outcome [12] | Potency [13] | Potency [19]

C=Cc1ccccc1
inactive: Potency [1] | Potency [2] | Potency [3] | Potency [5] | outcome [7] | outcome [8] | Potency [9] | Potency [10] | Potency [11] | outcome [12] | Potency [17]

O=C1N(c2ccccc2)c2ccccc2C1(Cc1ccncc1)Cc1ccncc1
inactive: Potency [1] | Potency [2] | Potency [5] | outcome [6] | outcome [7] | outcome [8] | outcome [15] | Potency [16] | Potency [9] | Potency [10] | outcome [12] | Potency [17]

Cc1ccc(C=O)s1
inactive: Potency [1] | Potency [3] | outcome [6] | outcome [7] | outcome [8] | outcome [15] | Potency [16] | Potency [9] | Potency [10] | Potency [11] | outcome [12] | Potency [13] | Potency [17]

CC(C)(C)C1CCCCC1=O (configuration not stated)
inactive: Potency [1] | Potency [2] | Potency [3] | Potency [5] | outcome [7] | outcome [8] | outcome [15] | Potency [16] | Potency [9] | Potency [10] | Potency [11] | outcome [12] | Potency [13] | Potency [17]

CCN(CCCc1ccccc1)CCCc1ccccc1
inactive: Potency [1] | Potency [2] | Potency [3] | outcome [6] | outcome [7] | Potency [16] | Potency [10] | Potency [11] | outcome [12] | Potency [13] | max activation [18] -0.276% | Potency [19] | Potency [20]

O=C(O[C@@H](C(=O)O)[C@@H](OC(=O)c1ccccc1)C(=O)O)c1ccccc1
inactive: Potency [1] | Potency [3] | Potency [5] | outcome [6] | outcome [7] | outcome [8] | Potency [9] | Potency [10] | Potency [11] | outcome [12] | Potency [13] | Potency [17]

CN1CCN(C2=Nc3ccccc3Oc3ccc(Cl)cc32)CC1
inactive: Potency [1] | Potency [2] | Potency [5] | outcome [6] | outcome [7] | outcome [12] | max activation [18] -1.38% | Potency [20]
active: Potency [3] 26.6 µM | Potency [17] 23.7 µM | Potency [19] 1.26 µM

CCCCCCCCCCCCOCCOS(=O)(=O)O
inactive: Potency [1] | Potency [2] | Potency [4] | outcome [6] | outcome [7] | outcome [8] | Potency [10] | outcome [12] | Potency [13]
active: Potency [5] 27.3 µM

CC(C)NCC(O)COc1ccc(CCOCC2CC2)cc1 (configuration not stated)
inactive: Potency [1] | Potency [2] | Potency [3] | Potency [4] | Potency [5] | outcome [6] | outcome [7] | outcome [8] | Potency [10] | Potency [11] | outcome [12] | Potency [13]

CC(=O)N[C@@H](CC(C)C)C(=O)O
inactive: Potency [1] | Potency [2] | Potency [3] | Potency [4] | Potency [5] | outcome [6] | outcome [7] | outcome [15] | Potency [16] | Potency [10] | Potency [11] | outcome [12] | Potency [13]

CC(=O)O[C@H]1CC[C@@]2(C)C(=CC[C@@H]3[C@@H]2CC[C@]2(C)C(C(C)=O)=CC[C@@H]32)C1
inactive: Potency [1] | Potency [2] | Potency [4] | Potency [5] | outcome [6] | outcome [7] | outcome [15] | Potency [16] | Potency [9] | Potency [11] | outcome [12] | Potency [13] | Potency [17]

COc1cc(N)c(Cl)cc1C(=O)NC1CCN(Cc2ccccc2)CC1
inactive: Potency [2] | Potency [3] | Potency [4] | outcome [6] | outcome [7] | outcome [8] | Potency [16] | Potency [10] | Potency [11] | outcome [12] | Potency [13] | Potency [17] | max activation [18] -4.93% | Potency [19] | Potency [20]
